CF NFkB inh: inhibitors of PAF-induced NF-kB signaling, primary screen, cell-based, GFP fluorescence, uHTS; 360,000 compounds, 0.86% hits; KKLEB NF-kB-GFP reporter, GFP fluorescence overnight; inhibition, % at 5 µM;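 active = at least 50% inhibition at 5 µM, scaled per plate between neutral and stimulator controls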;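 note: PAF is a Pseudomonas aeruginosa culture filtrate used as stimulus; plate controls were PAF-stimulated DMSO wells for no effect and unstimulated DMSO wells for full effect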
HIF-2a inh: HIF-2a reporter inhibitors, primary screen, luminescence, 786-0 RCC cells; 360,000 compounds, 0.72% hits; AID 624352, 2012; 786-0 RCC cells HIF-2a reporter, luciferase luminescence, overnight; inhibition, % at 18.8 µM;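 active = inhibition of the luminescence signal of 40% or more relative to plate controls, in a single-dose primary screen at 18.75 µM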
ABHD5 PLIN5 PPI: ABHD5-PLIN5 interaction inhibitors, primary screen, cell lysate, split luciferase complementation, luminescence. 360,000 compounds, 0.78% hits. inhibition, % at 4 µM. Perilipin-5 (Homo sapiens) + 1-acylglycerol-3-phosphate O-acyltransferase ABHD5 (Homo …. AID 602281, 2012. Split G. princeps luciferase complementation, 4 h;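 active = inhibition above the mean inhibition across every tested compound plus 3 SD, cut at about 22% in these data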;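 note: 0% = DMSO only wells and the 100% control is not disclosed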
Target sequence (Q00G26 whole entry, looked up): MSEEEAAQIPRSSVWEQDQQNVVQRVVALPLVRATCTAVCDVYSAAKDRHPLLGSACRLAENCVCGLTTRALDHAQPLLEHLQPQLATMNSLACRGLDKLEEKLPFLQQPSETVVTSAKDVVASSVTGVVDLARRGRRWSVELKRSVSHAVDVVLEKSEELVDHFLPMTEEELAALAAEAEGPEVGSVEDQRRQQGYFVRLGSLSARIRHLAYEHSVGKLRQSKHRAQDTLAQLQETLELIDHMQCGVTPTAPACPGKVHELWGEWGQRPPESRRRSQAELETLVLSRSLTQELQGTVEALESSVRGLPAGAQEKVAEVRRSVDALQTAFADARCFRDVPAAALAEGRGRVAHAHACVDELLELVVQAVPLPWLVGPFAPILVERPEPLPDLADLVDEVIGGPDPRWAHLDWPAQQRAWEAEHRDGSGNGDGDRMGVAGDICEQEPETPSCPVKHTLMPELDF
Target sequence (Q8WTS1 whole entry, looked up): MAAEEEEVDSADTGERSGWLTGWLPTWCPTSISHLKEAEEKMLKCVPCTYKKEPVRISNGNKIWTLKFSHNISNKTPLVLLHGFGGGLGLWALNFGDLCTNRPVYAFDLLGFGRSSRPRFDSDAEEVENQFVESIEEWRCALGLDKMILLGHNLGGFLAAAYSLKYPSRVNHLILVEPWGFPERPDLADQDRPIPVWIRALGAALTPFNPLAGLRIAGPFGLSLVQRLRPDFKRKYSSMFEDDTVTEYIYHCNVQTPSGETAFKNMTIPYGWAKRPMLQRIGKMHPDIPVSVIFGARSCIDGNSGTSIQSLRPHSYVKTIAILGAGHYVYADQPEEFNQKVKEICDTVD
TRPM1 prom inh: inhibitors of MITF-dependent TRPM1 promoter reporter, primary screen, cell-based, SK-MEL-5, single point, luciferase. 330,000 compounds, 0.83% hits. AID 488899, 2010. inhibition, % at 12.5 µM. SK-MEL-5 TRPM1 promoter luciferase, 24 h;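 active = mean inhibition across replicates of 60% or more, whatever share of single replicates reaches that level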
Peg3 promoter: Peg3 promoter-driven luciferase inhibitors, primary screen, cell-based, HeLa, luciferase luminescence; HeLa PEG-Prom luciferase reporter, overnight; inhibition, % at 20 µM; 360,000 compounds, 1.7% hits; AID 588405, 2011;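 active = inhibition of at least 50% at 20 µM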
KKLEB cytotox: cytotoxicity in KKLEB CF airway cells, primary screen, cytotoxicity control for CF NF-kB inhibitor project, cell-based, uHTS, fluorescence assay plates | KKLEB CF airway cells viability, ATPlite luminescence, overnight; hits give low values; cells stimulated with P. aeruginosa culture filtrate | 360,000 compounds, 0.36% hits | AID 602141, 2011 | activity change (cytotoxicity), % at 5 µM;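 active = corrected activity change at or below -50% at 5 µM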
ABHD5 PLIN5 conf: ABHD5-PLIN5 interaction inhibitors, confirmation, biochemical, luminescence. shares compounds with ABHD5 PLIN5 PPI. 2,200 compounds, 67% hits. inhibition, % at 4 µM; in the data active = inhibition above about 23%;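 note: 0% = DMSO vehicle wells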
HNF4 split-luc: HNF4 dimerization inhibitors, counter-screen for ABHD5-PLIN5 interaction inhibitor project, biochemical, split-luciferase complementation, luminescence. shares compounds with ABHD5 PLIN5 PPI. 2,200 compounds, 77% hits. AID 651674, 2012. inhibition, % at 4 µM;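 active = mean inhibition across replicate wells exceeding the computed hit threshold, cut at about 13% in these data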;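 note: light from luciferase halves that rejoin when HNF4 fusion proteins dimerize; 0% = DMSO only wells and the 100% control is not given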
Numbers without * were called inactive; nt = no result given. Rows were chosen to be rich in hits. Some 3% of all compounds tested hit in one or more screens of this group.

SMILES | CF NFkB inh | HIF-2a inh | ABHD5 PLIN5 PPI | TRPM1 prom inh | Peg3 promoter | KKLEB cytotox | ABHD5 PLIN5 conf | HNF4 split-luc
O=C(O)c1ccccc1C(=O)NCc1ccccc1 | -0.6 | 3.5 | -3.8 | 11.8 | 4.7 | 10.8 | nt | nt
CCN1C/C(=C/c2cccc([N+](=O)[O-])c2)C(=O)/C(=C/c2cccc([N+](=O)[O-])c2)C1 | 101.6* | 97.3* | 40.3* | 92.5* | 104.0* | -40.4 | 101.6* | 97.1*
Cc1ccc(-c2nc3c(Cl)cc(Cl)cc3c(=O)n2O)cc1 | -4.6 | 15.1 | -8.4 | -4.0 | 47.2 | -0.9 | nt | nt
CNc1ccc(Br)cc(C(=O)/C=C/c2cccc(OC)c2)c1=O | 7.4 | -3.0 | 30.4* | 21.5 | 2.4 | -4.3 | 65.2* | 49.5*
Cc1oc(=O)c(NC(=O)c2ccc(Cl)cc2)cc1C(=O)c1ccccc1 | -7.1 | -34.9 | 46.4* | -4.4 | -12.6 | -2.3 | 10.9 | 95.0*
O=c1ccc2ccccc2c2ccccc12 | 64.6* | 94.6* | 87.2* | nt | 103.4* | 3.3 | 97.1* | 103.5*
O=C(Nc1ccccc1)c1nc[nH]c1C(=O)NCCN(CCNC(=O)c1[nH]cnc1C(=O)Nc1ccccc1)CCNC(=O)c1[nH]cnc1C(=O)Nc1ccccc1 | 8.1 | 1.0 | -7.5 | 0.3 | 40.6 | -3.1 | nt | nt
O=C(N/N=C/c1ccc[nH]1)c1ccc(O)cc1 | 4.3 | -21.5 | 0.0 | -18.9 | -32.6 | 11.0 | nt | nt
Cc1cc(C)cc(N(C(=O)c2ccccn2)C(C(=O)NC2CCCCC2)c2ccncc2)c1 (stereo not given) | 3.5 | -4.0 | 0.9 | -3.6 | -6.4 | -6.7 | nt | nt
CSC(=Nc1cccc(C)c1)NC#N | -22.5 | 3.7 | 5.4 | 12.5 | 5.4 | 2.7 | nt | nt
O=S(=O)(N=C1C=CC(=NS(=O)(=O)c2ccccc2)c2ccccc21)c1ccccc1 | 24.7 | 20.1 | 33.1* | nt | 17.1 | -8.5 | 63.2* | 42.2*
CC(=O)c1ccc(OCc2cn(CC(=O)c3ccc(O)cc3)nn2)c(C)c1 | -23.4 | -6.1 | 6.0 | nt | -4.8 | 13.6 | nt | nt
COc1ccc(C(=O)/C=C/c2ccc(OC)c(O)c2)c(F)c1 | 22.3 | -66.2 | 29.4* | -7.4 | -10.9 | -20.5 | 55.4* | 49.7*
N#CC1=C(N)Oc2c(ccc3cccnc23)C1c1ccccc1 (stereo not given) | 11.3 | 14.5 | 4.0 | 32.2 | 21.8 | -6.0 | nt | nt
N#Cc1ccsc1NC(=O)C1CC(=O)N(Cc2ccccc2)C1 (stereo not given) | -1.1 | 1.1 | 4.2 | -0.2 | 7.8 | 3.6 | nt | nt
O=C(CCN1C(=O)/C(=C/c2ccc3c(c2)OCO3)SC1=S)Nc1ccccc1 | -4.6 | 11.0 | -2.1 | -13.7 | -3.9 | -1.3 | nt | nt
C=CCn1c(SCC(=O)NCCCC(=O)OCC)nc2scc(-c3ccco3)c2c1=O | -10.5 | 10.1 | 30.5* | 11.0 | 10.0 | 13.3 | 6.9 | 13.2*
Cc1cc(C)nc(NS(=O)(=O)c2ccc(NCN3C(=O)c4ccccc4C3=O)cc2)n1 | -22.8 | 13.5 | 27.4* | nt | 2.8 | 14.9 | 6.0 | 5.8
CCC(CO)Oc1cc(NCc2ccncc2)c2ncn(C(C)C)c2c1 (stereo not given) | -4.4 | 6.3 | 0.9 | 8.5 | 5.9 | 9.1 | nt | nt
C=CCn1c(SCc2ccc3c(c2)OCO3)nc2scc(-c3ccco3)c2c1=O | -10.8 | 8.9 | 35.8* | 10.0 | 7.5 | 5.1 | 17.0 | 9.9
Cc1ccc(NC(=O)Nc2nnc(CSCCOc3ccc(Cl)cc3)s2)cc1 | 8.0 | 8.2 | -3.8 | 9.2 | 16.0 | 7.6 | nt | nt
CCOC(=O)[C@]12CCC=C1N(Cc1ccc3c(c1)OCO3)C(=O)[C@H](CC(=O)NCCc1ccccc1OC)C2 | nt | 4.7 | 1.9 | nt | nt | nt | nt | nt
CN(C)S(=O)(=O)c1cccc(NC(=O)COC(=O)/C=C/c2ccco2)c1 | 10.2 | 10.0 | 24.9* | -4.2 | -5.0 | 1.1 | 21.5 | 27.3*
Cc1ccc(S(=O)(=O)NC2CCCCC2)cc1C(=O)N1CCC(C(N)=O)CC1 | 0.4 | 17.3 | 35.5* | 1.7 | -2.8 | -0.4 | 5.6 | 1.9
Cc1ccc(C)c(-n2sc3ccc(F)cc3c2=O)c1 | 27.5 | -13.4 | 99.8* | 7.9 | 8.9 | 1.9 | 76.2* | 114.4*
SMILES | CF NFkB inh | HIF-2a inh | ABHD5 PLIN5 PPI | TRPM1 prom inh | Peg3 promoter | KKLEB cytotox | ABHD5 PLIN5 conf | HNF4 split-luc
CC(NC(=O)CSc1ncccn1)c1ccc(Cl)cc1Cl (stereo not given) | 22.8 | -13.7 | -0.5 | 1.7 | 14.8 | -4.2 | nt | nt
C=CCn1c(SCC(=O)N2CCOCC2)nc2scc(-c3ccco3)c2c1=O | 5.0 | 6.4 | 32.9* | -5.1 | 32.1 | 4.5 | 23.3* | 48.5*
Cc1cc(NC(=O)CSc2n[nH]c(-c3ccc(Cl)cc3Cl)n2)no1 | -17.5 | -3.2 | -4.5 | nt | 13.9 | 8.4 | nt | nt
O=C(c1ccccc1)C(CN1CCCCC1)c1ccccc1 (stereo not given) | 84.9* | 27.3 | 29.0* | 97.2* | 103.5* | -62.9* | 21.0 | 94.8*
CC1(c2ccc([N+](=O)[O-])cc2)Nc2ccccc2S1 (stereo not given) | -13.7 | -240.1 | 35.1* | -33.3 | -132.1 | 1.8 | -4.7 | -9.3
COc1ccc(OC)c2sc(Cl)nc12 | 6.8 | 9.0 | 109.4* | 11.7 | -3.6 | -0.4 | 2.9 | 1.5
O=C(NCc1ccccc1Cl)[C@H]1CCCN1C(=O)[C@H]1CCCN1C(=O)c1cccs1 | nt | 7.1 | 1.2 | nt | nt | nt | nt | nt
COc1ccccc1-c1csc2ncnc(Sc3nnnn3C)c12 | 10.1 | 19.6 | 1.3 | 2.4 | 30.9 | -13.5 | nt | nt
O=C1Nc2ccccc2C1=Nc1cccc(Cl)c1 | 0.7 | -0.9 | 77.6* | -9.8 | 12.4 | 2.3 | -14.4 | 0.1
COCCNC(=O)/C(C#N)=C/C=C/c1ccccc1 | -7.3 | -21.2 | 26.8* | -9.8 | -45.1 | 7.9 | 16.8 | 18.0*
N#Cc1ccc(OCC(=O)NNC(=S)NC2CCCCC2)cc1 | -6.0 | 0.3 | -2.6 | 1.6 | 10.5 | -10.9 | nt | nt
Cc1c(NC(=O)Cn2[nH]c(=O)c3ccccc3c2=O)c(=O)n(-c2ccccc2)n1C | -7.6 | 3.5 | 3.5 | 14.9 | -2.7 | 1.3 | nt | nt

Bioassay records from PubChem.
